Six1-Eya2 inh = Six1/Eya2 interaction inhibition; Q15475+O00167; AlphaScreen GST-Six1/His-Eya2 binding, biochemical; stronger effect = lower value; activity change, % (test concentration not listed); 360,000 compounds, 0.56% hits; AID 651725; in the data active = activity change below about -65%; inconclusive = mostly about -30% to -63%
Target sequence (O00167 whole entry, looked up): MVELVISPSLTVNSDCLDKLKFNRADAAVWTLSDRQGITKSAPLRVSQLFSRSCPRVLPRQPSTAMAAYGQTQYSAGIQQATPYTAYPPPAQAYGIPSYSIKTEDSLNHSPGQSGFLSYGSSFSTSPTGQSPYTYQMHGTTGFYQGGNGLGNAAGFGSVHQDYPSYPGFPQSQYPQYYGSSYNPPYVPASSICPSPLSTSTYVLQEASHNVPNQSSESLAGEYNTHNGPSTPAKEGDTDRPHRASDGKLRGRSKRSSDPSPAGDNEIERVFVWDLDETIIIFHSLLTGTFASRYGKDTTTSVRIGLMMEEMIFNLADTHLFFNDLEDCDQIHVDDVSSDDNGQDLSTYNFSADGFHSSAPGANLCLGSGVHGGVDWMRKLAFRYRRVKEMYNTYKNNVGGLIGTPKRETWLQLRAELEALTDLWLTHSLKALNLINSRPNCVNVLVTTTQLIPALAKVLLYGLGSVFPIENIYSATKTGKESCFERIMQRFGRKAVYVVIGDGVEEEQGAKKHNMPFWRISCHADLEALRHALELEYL
Target sequence (Q15475 whole entry, looked up): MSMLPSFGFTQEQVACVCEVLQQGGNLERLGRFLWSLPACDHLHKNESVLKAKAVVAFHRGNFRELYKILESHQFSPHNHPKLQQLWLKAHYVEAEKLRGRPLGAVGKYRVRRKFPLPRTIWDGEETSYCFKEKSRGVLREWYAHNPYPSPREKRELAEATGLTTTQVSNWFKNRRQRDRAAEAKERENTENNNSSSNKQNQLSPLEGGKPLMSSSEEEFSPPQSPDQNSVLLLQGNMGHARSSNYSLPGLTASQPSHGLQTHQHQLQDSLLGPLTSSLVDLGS
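Homogeneous AlphaScreen proximity assay pairing GST-Six1 with His-tagged Eya2 (added as 5X mix: 250 nM and 500 nM) in 50 mM Tris pH 8.0, 300 mM NaCl, 1 mM TCEP. Glutathione donor and nickel acceptor beads; 1 h, 37 °C, dark.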
RORg inh = ROR gamma (mouse) transcription inhibition; P51450; Drosophila S2 Gal4-RORgamma UAS-luciferase reporter, 20 h; Potency, µM (series often up to 53.6 µM), hits mostly inhibitors; 310,000 compounds, 5.4% hits; AID 2551; also: nearly all actives have a fitted effect of over 60% in size
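Compounds are pin-transferred onto Drosophila Schneider cells expressing a copper-inducible Gal4–ROR gamma transactivation domain fusion. After 1 hr, copper sulfate is added to 700 uM final; luciferase is read 20 hr later.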
Gal4-VP16 FLuc = counter-screen for ROR gamma inhibitors: Gal4-VP16 reporter | Drosophila S2 Gal4-VP16 UAS-luciferase, luminescence, 20 h | 310,000 compounds, 3.5% hits | AID 2546 | Potency, µM (titrated, usually from 53.6 µM), hits mostly inhibitors;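 also: Gal4-VP16 expression switched on by copper sulfate through the metallothionein promoter; nearly all actives have a fitted effect of over 50% in size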
CtBP-E1A inh = blocks the CtBP interaction with E1A; AlphaScreen GST-E1A/His-CtBP binding, 1536-well; stronger effect = lower value; activity change, % (concentration not given with the values); 340,000 compounds, 0.49% hits; AID 651724; in the data active = activity change below about -65%; inconclusive = mostly about -30% to -63%
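Protein mix (5X: 125 nM each GST-E1A, His-CtBP) was incubated with pinned compound 2 h at 37 deg C in dark, in 50 mM Tris pH 8.0 buffer with 300 mM NaCl. Glutathione donor and nickel acceptor beads followed; AlphaScreen signal read after 1 h.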
p53 reactivator = re-activators of mutant p53. H1299 p53-A138V BP100-luciferase reporter, luminescence, 24 h. Potency, µM (top dose mostly 92.2 µM), usual class: activators. 320,000 compounds, 0.063% hits; also: nearly all actives have a fitted effect of over 45% in size
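p53-null H1299 cells stably carrying temperature-sensitive p53-A138V and a BP100-luciferase reporter were pinned with compounds (4-point, 1:5 series) and held 24 hrs at 37 deg C. Luminescence was read 10 min after detection reagent.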
Numbers stand for hits; 0 = inactive; ? = inconclusive; - = not tested or not shown; [ ] = dose if it differs, or a comment. Shown are actives, neighbours in structure and some others; about 5.4% of the full set was active somewhere. Unless noted, calls follow the shape of the dose curve; as a rule, active = well fitted curve in the direction sought with a large enough effect; inconclusive = small, poorly fitted or top-dose-only effect, or another doubt; inactive = no such curve, though single readings can be large; an effect the other way counts as inactive or inconclusive.

SMILES	Six1-Eya2 inh	RORg inh	Gal4-VP16 FLuc	CtBP-E1A inh	p53 reactivator
Cc1cc(-c2ccc(C(C)C)c(S(=O)(=O)N3CC(=O)Nc4ccccc43)c2)on1	0	0	0	0	0
CC1CCc2nc(NC(=O)Cc3cccs3)sc2C1 (stereo unspecified)	0	?	?	0	?
COc1ccc(Cl)cc1NC(=S)NCc1cccs1	0	10µM	?	0	0
CCc1nnc(NC(=O)c2ccc(OC)cc2OC)s1	0	6.3µM	10µM	0	0
COc1cc(/C=N/Nc2ncc(C(F)(F)F)cc2Cl)cc(OC)c1O	0	11µM	20µM	0	0
CC(=O)N[C@H]1[C@H](O[C@@H]2c3ccc(c(Cl)c3)Oc3cc4cc(c3O[C@@H]3O[C@H](CO)[C@@H](O)[C@H](O)C3C)Oc3ccc(cc3Cl)C[C@H]3NC(=O)[C@@H](N)c5ccc(O)c(c5)Oc5cc(O)cc(c5)[C@H](NC3=O)C(=O)N[C@H]4C(=O)N[C@H]3C(=O)N[C@@H]2C(=O)N[C@@H](C(=O)O)c2cc(O)cc(O[C@H]4O[C@H](CO)[C@@H](O)C(O)[C@@H]4O)c2-c2cc3ccc2O)O[C@H](CO)[C@@H](O)[C@@H]1O (stereo partly specified)	-	0	0	-	-
C/C(=N\Nc1nc(N2CCCCCC2)nc(N2CCCCCC2)n1)c1ccccc1	0	3.2µM	0	-	0
O=c1c2c3n(c(=S)nc2[nH]n1-c1ccccc1)CCCCC3	0	13µM	?	0	0
OCCNC(=S)c1ccccc1	0	0	0	-	0
CN(C(=O)c1ccc(Br)o1)C1CCCCC1	0	0	?	0	0
CCOCCCNC(=S)NC1CC2CCC(C1)N2Cc1ccccc1 (stereo unspecified)	0	0	0	0	0
O=C(NCc1cccc(F)c1)c1ccc2nc(N3CCOCC3)sc2c1	0	0	?	0	-
COc1cccc(/C=N/n2c(COc3ccccc3)n[nH]c2=S)c1OC	0	20µM	?	-	0
COc1cc2cc3c4c(cc(OC)c(OC)c4c2cc1OC)CCN3C	-	2.8µM	0	-	-
COc1ccccc1N(CN1CCCC1=O)C(=O)COc1ccccc1	0	0	0	0	0
CCN(CC)C(=S)NC(=O)c1ccc(OC)c(Br)c1	0	0.35µM	0.5µM	0	0
Cc1cccc(-c2nsc(SCC(=O)Nc3nccs3)n2)c1	0	11µM	0	0	0
c1ccc(-c2cn3nc4c(nc3n2)CCCC4)cc1	0	5µM	?	0	0
COc1ccc(N2CCN(C(=O)C3(C)CC3(Cl)Cl)CC2)cc1 (stereo unspecified)	0	0	0	0	0
CCC/C=C1\CCCOC(C(=O)NCc2ccccc2)(C(F)(F)F)C1 (stereo unspecified)	-	0	0	-	-
Cc1ccc(-n2c(-c3ccccc3)c[n+]3c2CCc2ccccc2-3)c(C)c1	0	?	7.08µM	0	0
Cc1cc(Cl)ccc1NC(=S)NCc1ccco1	0	?	10µM	0	0
COCc1ccc(C(=O)NC2CCCc3c2cnn3-c2cc(C)cc(C)c2)s1 (stereo unspecified)	0	0	?	0	0
CC(C)(C)CNC(=O)c1cccc2c1C(=O)c1ccc(-c3cc4ccccc4o3)cc1S2(=O)=O	0	-	-	0	0
CCC(C)C(=O)Nc1nc(C)c(-c2csc(Nc3ccc(Cl)cc3)n2)s1 (stereo unspecified)	0	0	10µM	-	0
SMILES	Six1-Eya2 inh	RORg inh	Gal4-VP16 FLuc	CtBP-E1A inh	p53 reactivator
Cc1nc2nc(-c3ccccc3)cn2nc1C	0	10µM	?	0	-
O=S(=O)(Nc1cccc2ncccc12)c1cccs1	-91.8	2.24µM	0[0.365 µM]	-89.5	0
CC(C)CC(=O)NC(=S)Nc1ccc(NC(=O)c2ccco2)cc1	0	13µM	0	0	0
COc1ccc(Cl)cc1NS(=O)(=O)c1cccc(C(=O)NCCCN2CCOCC2)c1	0	-	-	0	-
O=C(COC(=O)c1ccccc1NCCO)NCC1CCCCC1	0	-	-	0	0
c1cncc(CNc2ncnc3sccc23)c1	0	?	0	0	0
CCC(=O)Nc1cccc(C(=O)/C=C/c2ccccc2)c1	0	16µM	?	0	0
CC(=O)N1CCN(S(=O)(=O)c2cccc(C(=O)NNC(=O)c3ccc(Br)cc3)c2)CC1	0	-	-	-	-
CC1CN(S(=O)(=O)c2ccc(C(=O)Nc3nnc(-c4ccccn4)o3)cc2)CC(C)O1 (stereo unspecified)	0	?	?	0	0
O=[N+]([O-])c1ccc(N/N=C\c2cccn2-c2ccccc2)nc1	?	2.5µM	?	?	0
CCOC(=O)C1C(C(=O)Nc2cccc(C(F)(F)F)c2)C1C(=O)NC(C)C (stereo unspecified)	0	0	0	0	0
CCN1c2ccccc2-c2nc3ccccc3n2C1c1ccco1 (stereo unspecified)	0	15.8µM	?	0	0
COc1ccc(CNc2ncnc3sccc23)cc1	0	?	?	0	0
Cc1c(Cl)cccc1NC(=O)CNc1cccc(C(F)(F)F)c1	0	0	0	0	0
CC(C)(C)c1ccc(C(=O)NCc2nnc(SCC(=O)N3CCCC3)o2)cc1	0	-	-	0	-
NC(=O)C1(N2CCCCC2)CCN(CCCC(=O)c2ccc(F)cc2)CC1	-	0	0	-	-
CC(C)C(NC(=O)c1ccc(Cl)cc1Cl)C(=O)NCCc1ccccn1 (stereo unspecified)	0	-	-	0	0
COc1cccc(/C=C/C(=O)OCC(=O)NC2CCCCCC2)c1	0	-	-	0	-
O=C(/C=C/c1ccc(O)c(O)c1)c1ccc(S(=O)(=O)N2CCCCCC2)cc1	0	13µM	?	0	0
COc1ccc2[nH]c3c(c2c1)CCN1C(=O)C(CC(=O)NCCC2=CCCCC2)C[C@H](C(=O)N2CCCCC2)[C@@]31C (stereo partly specified)	0	-	-	0	0
Cc1ccsc1CNC(=O)C1(C)CCN1C(=O)C(C)C (stereo unspecified)	0	-	-	0	-
O=C(COC(=O)c1ccc([N+](=O)[O-])s1)Nc1ccccc1	0	0	0	0	0
Cc1c(Cl)cccc1NC(=S)NCC(c1cccnc1)N(C)C (stereo unspecified)	0	0	0	0	0
COc1ccc(NC(=S)NCc2ccco2)c(OC)c1	0	10µM	0	0	0
Cc1ccc(C(=O)Nc2ncn[nH]2)cc1	0	?	13µM	0	0
SMILES	Six1-Eya2 inh	RORg inh	Gal4-VP16 FLuc	CtBP-E1A inh	p53 reactivator
CS(=O)(=O)N1CC(C(=O)O)Oc2ccc(CC(=O)O)cc21 (stereo unspecified)	0	?	0	0	0
O=c1c(Br)c(Br)cnn1-c1ccccc1	0	3.16µM	5.01µM	0	0
Cc1onc(-c2ccccc2)c1C(=O)NNC(=S)NC(=O)/C=C/c1ccccc1	0	5.6µM	?	0	0
O=[N+]([O-])c1cccc(N=Nc2ccc(O)cc2O)c1	0	-	-	0	-
CC(=O)Nc1ccc(OS(=O)(=O)c2cc(Cl)ccc2C)cc1	0	0	0	0	0
CCCn1c(/C=C/c2cc[n+](C)cc2)nc2ccccc21	0	0	0	0	-
COc1ccc(C(=O)NNC(=S)NC(=O)/C=C/c2cccs2)cc1	0	?	0	0	0
CCC1(c2ccccc2)NC(=S)N(c2cccc(C)c2C)N1 (stereo unspecified)	0	1.26µM	7.94µM	0	0
COc1ccc(-n2c(=S)[nH]c3sc(-c4ccccc4)cc3c2=O)c(OC)c1	0	3.5µM	7.1µM	0	0
COc1ccccc1-c1cc(C(F)(F)F)nc(S(=O)(=O)CCCC(=O)N2CCCCC2C)n1 (stereo unspecified)	0	11µM	16µM	0	0

Screening results as filed in PubChem.
